In PubChem BioAssay AID1851 (National Center for Advancing Translational Sciences (NCATS), 2009) one finds AC50 and activity, negative = inhibition data, which are given here for 68 compounds.

The whole screen tested about 16,000 compounds, of which about 5,100 (32%) were called active. Inconclusive results (about 25%) are left out. The list shows a part of the results. Values without a mark were called inactive. The call rests on the fitted dose curve; in most records, active means well fitted curve in the direction sought with a large enough effect; inconclusive means small, poorly fitted or top-dose-only effect, or effect the other way; inactive means no such curve, though single readings can be large or run the other way.
On the % scale 0 is the no-effect control and ±100 the full control effect.

Sequence of Cytochrome P450 3A4 (Homo sapiens) (P08684 whole entry, looked up): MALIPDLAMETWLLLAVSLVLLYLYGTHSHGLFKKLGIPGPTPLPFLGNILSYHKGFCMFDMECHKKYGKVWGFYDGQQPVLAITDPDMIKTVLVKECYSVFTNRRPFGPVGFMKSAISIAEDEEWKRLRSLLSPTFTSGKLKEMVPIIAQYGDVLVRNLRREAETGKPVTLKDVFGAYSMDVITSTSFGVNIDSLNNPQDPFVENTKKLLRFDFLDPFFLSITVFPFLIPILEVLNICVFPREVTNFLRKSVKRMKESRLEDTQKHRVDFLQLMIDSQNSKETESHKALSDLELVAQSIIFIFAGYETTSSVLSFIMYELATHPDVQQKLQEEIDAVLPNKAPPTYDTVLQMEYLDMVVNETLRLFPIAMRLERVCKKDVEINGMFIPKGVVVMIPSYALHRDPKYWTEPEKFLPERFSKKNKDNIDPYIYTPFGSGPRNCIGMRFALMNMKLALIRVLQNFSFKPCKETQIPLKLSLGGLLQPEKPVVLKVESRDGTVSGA

This assay addresses Cytochrome P450 3A4 (Homo sapiens) (UniProt P08684). The experiment in a line: Cytochrome panel assay with activity outcomes. The conditions noted are these: recombinant CYP, pro-luciferin dealkylation, luminescence, p450-cyp3a4; series mostly up to 57.1 µM.
One may read the AC50 as the midpoint of the concentration-response curve, whichever way the signal moves. For the compound `COc1cccc(Cn2c(=O)c(-c3cccc(C#N)c3)nc3cnc(OC)nc32)c1`, the concentration at half-maximal activity (AC50) was 3.16 µM (active).

As to `COc1ccc(-c2nc3cnc(N4CCNCC4)nc3n(C3CC3)c2=O)cc1`, the AC50 is 10 µM (active).

Regarding `Cc1ccc2nc(NC(=O)CSCC(=O)OCC(=O)c3ccc(Br)cc3)sc2c1`, the AC50 was 10 µM (active).

For `O=C(O)c1cc([N+](=O)[O-])ccc1NCCCc1ccccc1`, the AC50 entry was “inactive”.

Take `OCCCNCc1ccccn1`: the activity, negative = inhibition is -7.75% [at 11.4 µM].

Consider `CCNC(=O)NC1(C(=O)Nc2ccc3c(c2)OCCO3)CCCCC1`, for which the AC50 entry is “inactive”.

On to `CC1CC/C(=C\c2ccc3c(c2)OCO3)C(=O)/C1=C/c1ccc2c(c1)OCO2` (stereo not drawn), for which the AC50 is 1.58 µM (active).

With `CCN1C(=O)[C@H]2[C@H]3[C@H](O)[C@H](O)C/C(=N/O[C@@H](C)c4cn([C@H]5COC[C@H]5O)nn4)[C@@H]3CC[C@@H]2C1=O`, the activity, negative = inhibition is -18.4% [at 11.4 µM].

As for `c1ccc(C2OCC3(CO2)COC(c2ccccc2)OC3)cc1` (stereo not drawn), the AC50 entry is “inactive”.

Turning to `O=C(NNC(=S)Nc1ccccc1)C1CC1`, the AC50 entry is “inactive”.

On to `CC(C)OC(=O)c1cc2ccccc2oc1=O`, for which the AC50 result is “inactive”.

With `Cn1cc([N+](=O)[O-])c(C(=O)Nc2cc(Oc3cccnc3)cc([N+](=O)[O-])c2)n1`, the AC50 was 0.501 µM (active).

Take `COc1ccc(CNc2ncnc3ccc(-c4ccoc4)cc23)c(OC)c1`: the half-maximal activity concentration (AC50) was 3.16 µM (active).

In the case of `Cc1ccc(OCCCn2c(=O)sc3ccccc32)cc1`, the AC50 is 17.8 µM (active).

Consider `Cc1ccc(S(=O)(=O)N[C@H]2COC(=O)C/C=C\[C@H](C)[C@@H](NS(=O)(=O)c3ccc(C)cc3)COC(=O)C/C=C\[C@@H]2C)cc1`, for which the AC50 is 3.98 µM (active).

Take `COc1cc2nc(N(C)CCCNC(=O)[C@@H]3CCCO3)nc(N)c2cc1OC`: the AC50 result is “inactive”.

For `CC(=O)N[C@@H](C(=O)O)C(C)(C)SN=O`, the AC50 result is “inactive”.

For `Cc1cc([N+](=O)[O-])ccc1-c1ccc(C2Nc3ccccc3C(=O)N2O)o1` (stereo not drawn), the AC50 was 7.08 µM (active).

As for `COC(=O)C1=C(C)NC(C)=C([N+](=O)[O-])[C@@H]1c1ccccc1C(F)(F)F`, the AC50 was 12.6 µM (active).

Turning to `CCC(=O)Nc1cccc(NC(=O)c2cccc([N+](=O)[O-])c2)c1`, the AC50 was 22.4 µM (active).

As to `N#Cc1cccc(-c2nc3cnc(Nc4ccccc4)nc3n(C[C@H]3CCCO3)c2=O)c1`, the AC50 entry was “inactive”.

As for `O=C(NCCO)c1cc2c(s1)CCC2`, the AC50 result is “inactive”.

As for `COc1nc(C)nc(Cl)c1NC1=NCCN1`, the AC50 result was “inactive”.

As to `CCCc1c(-c2ccc(O)cc2)nn(-c2ccc(O)cc2)c1-c1ccc(O)cc1`, the AC50 was 2.51 µM (active).

`CCNc1ncc2nc(-c3cccs3)c(=O)n(Cc3ccc(F)cc3)c2n1`: the concentration at half-maximal activity (AC50) is 15.8 µM (active).

Turning to `Cc1ccc(-n2cnc(=O)c3cccnc32)cc1`, the activity, negative = inhibition is -3.53% [at 2.29 µM].

With `C/C(=N\NC(=O)c1ccccc1C)c1ccc(NC(=O)c2cccs2)cc1`, the activity, negative = inhibition is -4.96% [at 2.29 µM].

Regarding `COc1ccc(C2=NOC(C(=O)NCCN3CCOCC3)C2)cc1` (stereo not drawn), the AC50 entry is “inactive”.

For `N[C@@H](Cn1cc(F)c(=O)[nH]c1=O)C(=O)O`, the AC50 result is “inactive”.

On to `Cc1ccc(C(=O)CSc2nc(C)cc(=O)[nH]2)cc1`, for which the AC50 entry is “inactive”.

For `CCC(=O)NC(NCC1CCCO1)C(Cl)(Cl)Cl` (stereo not drawn), the AC50 entry is “inactive”.

Take `CC(C)c1ccc2nc3sc(C(=O)N4CCc5ccccc5C4)c(N)c3cc2c1`: the activity, negative = inhibition is 6.07% [at 2.29 µM].

Take `COc1ccc(F)cc1S(=O)(=O)NC(Cc1ccccc1)C(N)=O` (stereo not drawn): the AC50 is 15.8 µM (active).

As to `COc1cc(/C=C/C(=O)Nc2cc(C(F)(F)F)ccc2Cl)cc(OC)c1OC`, the activity, negative = inhibition was -14.2% [at 11.4 µM].

For `C[C@@H](CSC(=N)N)C(N)=O`, the activity, negative = inhibition was -8.21% [at 11.4 µM].

Consider `COc1ccc(S(=O)(=O)NC2(C(F)(F)F)N=C3SCCN3C2=O)cc1` (stereo not drawn), for which the AC50 result is “inactive”.

Consider `CC(C)CO/N=C1/[C@H]2O[C@@H]2[C@@H](O)[C@H]2[C@H]1CCn1c(=O)n(-c3ccccc3)c(=O)n12`, for which the activity, negative = inhibition is -14% [at 11.4 µM].

With `COc1cc2c(cc1OC)-c1cc(NCc3ccccn3)nc(=O)n1CC2`, the AC50 result is “inactive”.

For the compound `C=C(CC1([C@@H](NP(=O)(c2ccccc2)c2ccccc2)[C@H]2C[C@@H]2CCN(C(=O)OCC)S(=O)(=O)c2ccc(C)cc2)CC1)c1ccccc1`, the concentration at half-maximal activity (AC50) was 1.58 µM (active).

Turning to `CCOc1ccc(OCC)c(-c2c(=O)n(OCc3ccccc3C(=O)OC)c3ccccc3[n+]2[O-])c1`, the AC50 is 14.1 µM (active).

With `O=C(NC(NC(=S)Nc1cc(Cl)ccc1Cl)C(Cl)(Cl)Cl)c1ccco1` (stereo not drawn), the concentration at half-maximal activity (AC50) is 6.31 µM (active).

Take `Cc1ccc(Nc2nc(-c3c(C)nc4ncccn34)cs2)cc1`: the AC50 was 25.1 µM (active).

Take `Cc1ccc(OCc2ccc(C(=O)Nc3nccs3)o2)cc1C`: the half-maximal activity concentration (AC50) was 11.2 µM (active).

With `CC1(C)SC(=S)N(NC(=O)Nc2ccccc2)C1N(O)C(=O)Nc1ccccc1` (stereo not drawn), the AC50 was 2.51 µM (active).

Turning to `CN(C)c1ccc(-c2cc(Nc3ccc(F)cc3)ncn2)cc1`, the concentration at half-maximal activity (AC50) is 10 µM (active).

As for `Cc1cccc(OCC(=O)N2CCC(N3CCCCCC3)CC2)c1`, the AC50 entry was “inactive”.

Turning to `O=C1c2ccccc2C(=O)N1C[C@]1(C(=O)O)NCCS1(=O)=O`, the activity, negative = inhibition is 8.42% [at 11.4 µM].

`CCOc1cc(NC(=S)NCC2CCCO2)c(OCC)cc1NC(=O)c1cccc(C)c1` (stereo not drawn): the concentration at half-maximal activity (AC50) was 12.6 µM (active).

In the case of `CCOc1ncnc2c1oc1nc(CC(C)C)c3c(c12)CC(C)(C)OC3`, the AC50 result was “inactive”.

In the case of `O=C(COC(=O)c1cccc(S(=O)(=O)N2CCN(c3ccccc3)CC2)c1)NCc1ccco1`, the concentration at half-maximal activity (AC50) was 12.6 µM (active).

Take `O=C(O)c1ccccc1-c1ccccc1C(=O)Nc1ccc2c(c1)Cc1cc(F)ccc1-2`: the activity, negative = inhibition is -16.4% [at 11.4 µM].

Consider `CN(C)C(=O)c1ccc(-c2ccc3ncnc(NC4CCNCC4)c3c2)cc1`, for which the AC50 result is “inactive”.

Turning to `CCCCCCc1c(C[C@H](N)C(=O)O)o[nH]c1=O`, the AC50 entry was “inactive”.

For the compound `CC(C)[C@H](Sc1nc(N)nc2nc[nH]c12)C(=O)O`, the activity, negative = inhibition was -2.83% [at 11.4 µM].

For `Cc1cc(C)c(NC(=O)C[C@H](CC(=O)O)c2cccc3ccccc23)c(C(=O)N2CCC3(CCCC3)CC2)c1`, the concentration at half-maximal activity (AC50) is 15.8 µM (active).

`CCn1c2ccccc2c2cc(NS(=O)(=O)c3ccccc3C)ccc21`: the AC50 was 1 µM (active).

Turning to `O=C(O)c1ccc2c(c1)C(=O)N(C(Cc1ccc(O)cc1)C(=O)O)C2=O` (stereo not drawn), the AC50 entry was “inactive”.

Consider `CC(C)(C)c1ccc(C(=O)c2c[nH]c(C(=O)NCCCn3ccnc3)c2)cc1`, for which the half-maximal activity concentration (AC50) is 0.282 µM (active).

As to `Cc1cc(C(=O)OCC(=O)NCCCN2CCCC2=O)c2ccccc2n1`, the activity, negative = inhibition is -5.65% [at 2.29 µM].

Turning to `CCCCN(C)CCCNC(=O)CS(=O)Cc1nc(-c2ccc(OC)c(OC)c2)oc1C` (stereo not drawn), the half-maximal activity concentration (AC50) was 14.1 µM (active).

For `CCCc1nnc(SCC(=O)N2C(C)CCCC2C)n1CCCOC` (stereo not drawn), the activity, negative = inhibition was 8.82% [at 2.29 µM].

With `CN1CCC2(CC1)CCN(C(=O)c1ccncc1)CC2`, the AC50 result is “inactive”.

With `COc1ccccc1CN1CCCC2(CCN(C(C)=O)CC2)C1`, the AC50 result was “inactive”.

As for `CCOC(=O)C(=CNc1ncccc1C)C(=O)OCC`, the AC50 is 12.6 µM (active).

For `O=C(Nc1ccc2nc(SCc3ccc(Cl)cc3)sc2c1)c1ccccc1C(=O)N1CCOCC1`, the AC50 is 7.94 µM (active).

In the case of `Cc1cccc(-n2cnc(C(=O)NC3CCCCCC3)c2)n1`, the AC50 is 14.1 µM (active).

With `CNc1ncncc1-c1ccccc1C(F)(F)F`, the half-maximal activity concentration (AC50) is 0.794 µM (active).

Turning to `COc1cccc(-c2cncnc2NCc2cnc(C)cn2)c1`, the concentration at half-maximal activity (AC50) is 1.58 µM (active).
